According to the OligoGym collection:

The sequences below were run against GPAA1 (assay: pooled miR-30 sensor sort-seq; sequence = guide strand). Conditions: shRNA.
Further: reference of the scale not given here.

Row | Sequence | sensor-assay potency score (higher = more potent)
1 | TGAGCTTGCGGAACATGCCCTC | -0.336
2 | TTCCGGGAGAAACTCTGCGTGT | -1.01
3 | TTCTGTTACCAGGAAGACGATA | -1.01
4 | TTGAGGCGCAGCACTAGGCGGG | -0.543
5 | TTCAGTGCCATCCAGCCCCTGT | -0.292
6 | AAAACCAGCGCCAAGAACCAGG | -1.17
7 | TTCTCCGACATGTAAGTGCGCT | -0.864

These sequences were tested against GPATCH3 in the same assay as above. Conditions: shRNA.

Row | Sequence | sensor-assay potency score (higher = more potent)
8 | TCTGTCATAGTACACACTCATG | -1.69
9 | TAAAACACCAGGCCAGAGCCAC | -0.98
10 | TAAAATAGCTCCGTAAATGGGC | -0.362
11 | TATTTCTTCACCCTCTGCTGTA | -0.595
12 | TTCCGTGACGTCGCACACCCAA | -0.81
13 | TTAGAGACCAAAGACAAGCGGT | 0.0667
14 | TAAGCCTCTGAGCTTGAGCCAA | -0.945
15 | TTGAGCTCAATCTCCTCCTCAA | 0.169
16 | TGTACACACAAGCTCTTCCTGC | -0.536
17 | TTAGGGCAGAGTTAGGAGCGGC | -0.764
